# The list is not random: actives were taken first. Their share in the collection is about 0.44%.
# p53 reactivator – restores transcriptional activity of mutant p53; H1299 p53-A138V BP100-luciferase reporter, luminescence, 24 h; Potency, µM (top dose mostly 92.2 µM), inactives show at the top dose activity change, positive = activation, actives largely listed as activators; 0.063% of 320,000 active; AID 504706; also: potency is read from the fitted curve at half-maximal effect; % of control where 0% means no effect; nearly all actives have a fitted effect of over 45% in size
#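 p53-null H1299 cells stably carrying temperature-sensitive p53-A138V and a BP100-luciferase reporter were pinned with compounds (4-point, 1:5 series) and held 24 hrs at 37 deg C. Luminescence was read 10 min after detection reagent.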
# Pin1 inh – inhibitors of human Pin1; Pin1 FP peptide displacement, HiFluor488, 10 min; Potency, µM (series often up to 115 µM), without a hit: top-dose activity, negative = inhibition, usual class: inhibitors; 0.009% of 390,000 active; AID 504891; active = well fitted inhibition curve with a large enough effect in the polarisation, with a control signal flat, not every such curve was filed as active; inconclusive = small, poorly fitted or top-dose-only effect, or effect the other way, or a change in a side signal; inactive = no such curve, though single readings can be large or run the other way; the % refers to the polarisation; also: potency is read from the fitted curve at half-maximal effect; % is scaled to controls: 0 for no effect and ±100 for the full control effect
# Target sequence (Q13526 whole entry, looked up): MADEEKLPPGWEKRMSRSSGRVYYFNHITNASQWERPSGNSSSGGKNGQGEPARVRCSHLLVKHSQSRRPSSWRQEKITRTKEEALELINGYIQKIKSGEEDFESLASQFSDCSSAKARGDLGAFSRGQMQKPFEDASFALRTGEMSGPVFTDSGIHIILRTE
# PI4K2A block – inhibitors of human PI4K2A. purified PI4K2A, ADP-Glo luminescence, 1 h; hits give low values. activity change, negative = inhibition, % at 76.9 µM. 0.13% of 420,000 active. AID 1346378; in the data active = activity change below about -50%; inconclusive = mostly about -30% to -49%;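 also: -100% = wells without enzyme as full effect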
# Target sequence (Q9BTU6 whole entry, looked up): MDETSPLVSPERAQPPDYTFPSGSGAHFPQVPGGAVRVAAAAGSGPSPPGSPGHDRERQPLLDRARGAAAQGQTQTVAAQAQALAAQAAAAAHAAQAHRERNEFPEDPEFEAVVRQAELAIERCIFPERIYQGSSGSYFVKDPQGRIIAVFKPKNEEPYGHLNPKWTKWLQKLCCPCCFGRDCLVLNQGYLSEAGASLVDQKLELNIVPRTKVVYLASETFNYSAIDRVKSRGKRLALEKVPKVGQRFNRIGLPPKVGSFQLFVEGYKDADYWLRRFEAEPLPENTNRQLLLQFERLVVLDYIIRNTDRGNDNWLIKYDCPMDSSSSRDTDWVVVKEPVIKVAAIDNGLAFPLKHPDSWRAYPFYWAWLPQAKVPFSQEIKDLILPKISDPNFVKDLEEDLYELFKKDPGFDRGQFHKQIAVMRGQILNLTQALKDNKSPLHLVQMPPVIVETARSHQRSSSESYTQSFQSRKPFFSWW
#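 In this quantitative HTS, ADP production by PI4K2A was quantified luminescently after 1 h at ambient temperature; 100 microM adenosine served as plate-quality control.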
# B2AR arrestin – recruits beta-arrestin to the human beta2-adrenergic receptor | P07550 | beta-arrestin recruitment to beta2AR, cell-based reporter | Potency, µM (highest dose often 46.1 µM), without a hit: at the highest dose activation, usual class: activators | 0.02% of 330,000 active;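 also: potency is read from the fitted curve at half-maximal effect; 0% = DMSO controls and full agonism = EC100 isoproterenol or metaproterenol; nearly all actives have a fitted effect of over 65% in size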
# Epigenetic reg – epigenetic control regulation, reporter derepression; murine LDR cells, GFP reporter derepression, 30 h; Potency, µM (top dose mostly 53.9 µM), without a hit: top-dose GFP activation, usual class: activators; 0.2% of 280,000 active; also: potency is read from the fitted curve at half-maximal effect; % of control where 0% means no effect; nearly all actives have a fitted effect of over 60% in size
#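 Murine LDR cells bearing a silenced CMV-driven GFP reporter were exposed to compound for 30 h at 37 C. After PBS washes, GFP-positive cells (20-120 um objects) counted by laser-scanning microplate cytometry.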
# Giardia killer – Giardia lamblia killing. activity change, % at 7.66 µM, hits read low. 0.15% of 340,000 active. AID 540267. Giardia lamblia trophozoite viability; in the data active = activity change below about -80%; inconclusive = between about -30% and that limit;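 also: parasites exposed to compound for two days anaerobically before the ATP read; % is scaled to controls: 0 for no effect and ±100 for the full control effect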
#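 Trophozoite viability was measured as ATP-dependent luminescence, read 15-30 min after reagent addition. Before that, parasites at 100 cells/well were exposed to compounds for 48 h, anaerobically, at 37 deg C.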
# * hit, by the source's call; ? = inconclusive; / = no result given. Unless noted, calls follow the shape of the dose curve; as a rule, active = well fitted curve in the direction sought with a large enough effect; inconclusive = small, poorly fitted or top-dose-only effect, or another doubt; inactive = no such curve, though single readings can be large; an effect the other way counts as inactive or inconclusive.
SMILES,p53 reactivator,Pin1 inh,PI4K2A block,B2AR arrestin,Epigenetic reg,Giardia killer
CCCN1C(=O)/C(=C/C=C2\N(CC)c3ccccc3C2(C)C)SC1=S,0%,?,-2,1%,3.2µM*,-1
CN(C)c1ccc(/C=C(\C#N)C(=O)Nc2nc3c(s2)CCN(Cc2ccccc2)C3)cc1,1%,?,-1,0%,7.9µM*,-1
Cc1ccccc1N1CCN(Cc2ccc([N+](=O)[O-])o2)CC1,7%,-17%,-14,-2%,/,-83*
CCN1C=CC(=C2C(=O)c3ccccc3C2=O)C=C1,-9%,1%,-52*,0%,8%,-94*
Cc1ccc(C(=O)Nc2ncc([N+](=O)[O-])s2)cc1,/,15%,-19,-1%,/,-86*
Nc1nc(SCc2ccc(Cl)cc2Cl)nc2nc3c(cc12)CCCC3,-28%,?,8,0%,18µM*,-3
Brc1ccc(-c2cn3nc4c(nc3n2)CCCC4)cc1,?,?,-2,-1%,-1%,-12
Nc1nc2nc(-c3ccccc3)cc(=O)n2[nH]1,-1%,3%,-8,-3%,0%,-11
CCOC(=O)N=Nc1c2ccccc2c2nc3no[nH]c3nc12,2%,14%,-26,-1%,1%,-96*
Cc1c(P(=S)(c2ccccc2)c2ccccc2)c2ccccc2n1CCc1ccccc1,/,-3%,/,/,/,/
Cc1ccsc1/C=C/c1ccc2ccccc2n1,13%,4%,-27,0%,2%,-22
NC(=O)C1CCN(c2ncnc(-c3ccc4c(c3)OCCCO4)n2)CC1,/,1%,/,/,/,/
OC1(C(F)(F)F)CC(c2ccc3ccccc3c2)=NO1 (stereo not drawn),35µM*,-1%,2,0%,0%,-21
Cc1cnc(NC(=O)c2ccc3c(c2)OCCO3)s1,-18%,4%,-18,0%,/,-91*
COc1ccc2nc(N=Nc3ccc(N(C)C)cc3)sc2c1,2%,0%,-19,0%,0%,-82*
CC(C)C(=O)OCc1cccc(OC(=O)[C@@H]2N3C(=O)[C@@H](NC(=O)Cc4ccccc4)[C@H]3SC2(C)C)c1,/,/,-5,/,/,/
O=C(c1ccc2c3n(nc2c1)-c1ccccc1CO3)N1CCOCC1,17%,-2%,-55*,0%,-1%,10
Fc1cccc(F)c1/C=C/c1ccc2ccccc2n1,22µM*,-2%,?,-1%,0%,-12
O=C1OC(c2ccccc2)(c2ccccc2)N2CCN(C(=O)NCc3ccc(F)cc3)CC12 (stereo not drawn),/,8%,/,/,/,/
CC(=O)Oc1ccc(/C=C2/CCc3ccccc3C2=O)cc1,?,0%,-79*,0%,0%,?
COc1ccc2ncnc(NCC3CCCO3)c2c1-c1ccc2c(c1)OCO2 (stereo not drawn),/,-21%,/,/,/,/
CC1=NN(c2ccc(N)cc2)C(=O)C1,-2%,?,-66*,1%,2%,4
O=C(Nc1ccccc1)Nc1ccc(C(=O)N2CCCC2)cc1,-8%,1%,-62*,0%,0%,?
N/C(=N/OC(=O)c1ccccc1Cl)c1nonc1N,?,-9%,-54*,0%,0%,-14
Cc1ccc(/C=C2/NC(=O)N(Cc3ccccc3F)C2=O)s1,13%,?,-2,0%,3.5µM*,9
SMILES,p53 reactivator,Pin1 inh,PI4K2A block,B2AR arrestin,Epigenetic reg,Giardia killer
CCCOCc1cc(CN2CCN(c3ccccc3OC)CC2)c(O)c2ncccc12,/,-3%,8,/,3.5µM*,/
O=C(Nc1ccccc1)c1ccc2nc(-c3ccco3)c(-c3ccco3)nc2c1,9%,?,-51*,1%,-1%,3
C/C(=N\Nc1nc2ccccc2[nH]1)c1ccccn1,8.9µM*,/,/,-1%,/,/
O=C(N/N=C/c1ccc([N+](=O)[O-])s1)c1ccccc1,-6%,2%,-3,0%,-1%,-90*
O=C(O)/C=C/c1ccc([N+](=O)[O-])o1,7%,-23%,0,0%,3%,-4
N#Cc1ccc(N2CCN(S(=O)(=O)c3ccc4c(c3)CC(=O)N4)CC2)cc1,/,13%,/,/,/,/
c1ccc(-c2cnn3c(-c4ccccc4)c(-c4ccccc4)nc3n2)cc1,-3%,?,6,0%,2.8µM*,8
CN1/C(=C\C=C2/SC(=S)N(CC(=O)O)C2=O)C(C)(C)c2ccccc21,18%,?,-19,0%,1%,18
COc1ccc(CN(Cc2ccccc2)C(=O)c2ccc(OC)cc2O)cc1,/,-2%,/,/,/,/
COc1cccc(/C=C2\CCc3ccccc3C2=O)c1,?,-1%,-69*,-1%,1%,?
Cc1ccc(NC(C)C(=O)N/N=C/c2ccc([N+](=O)[O-])s2)cc1 (stereo not drawn),-3%,-1%,-5,0%,-2%,-84*
O=C(CN1CCCCCCC1)N/N=C/c1ccc([N+](=O)[O-])o1,/,-6%,-6,0%,/,?
COc1cc(/C=C2\COC/C(=C\c3ccc(O)c(OC)c3)C2=O)ccc1O,-13%,24%,-13,12%,1%,?
CCOC(=O)C1=C(C)N=c2s/c(=C/c3cccc([N+](=O)[O-])c3O)c(=O)n2C1c1ccc(OC)cc1OC (stereo not drawn),8%,?,-17,0%,/,-80*
O=Cc1ccc(O)c(O)c1O,/,/,-3,/,/,/
CNC(=O)c1c(NC(=O)c2ccc(S(=O)(=O)N3CCCc4ccccc43)cc2)sc2c1CCN(C)C2,-2%,?,-3,-1%,22µM*,-3
O=C(NCC1CN(c2ccc(N3CCOCC3=O)cc2)C(=O)O1)c1ccc(Cl)s1 (stereo not drawn),/,/,-1,/,/,/
CCN1CCN(C2=CC3=CC(=C(C#N)C#N)CCC3CC2)CC1 (stereo not drawn),3%,?,8,1%,1.4µM*,5
O=C1CCCC2=C1C1(CCCC1)N=C(Nc1nc3cc4ccccc4cc3o1)N2,/,10%,/,/,/,/
Cc1ccc(C2=NN(S(C)(=O)=O)C(c3cccs3)C2)cc1 (stereo not drawn),10%,13%,-12,0%,1%,-11
O=c1[nH]c2ccc([N+](=O)[O-])cc2nc1/C=C(\O)c1ccccc1,2%,?,1,-1%,6.3µM*,23
N#Cc1nc(Nc2cc(F)cc(F)c2)c2ncn(CCO)c2n1,/,14%,/,/,/,/
O=C(Nc1ccccc1)C1CCN(c2ncc(-c3ccc4c(c3)OCCCO4)s2)CC1,/,-2%,/,/,/,/
COc1ccc(NC(=O)OCCn2c([N+](=O)[O-])cnc2C)cc1,-3%,-7%,5,-1%,0%,-87*
O=C(O)c1cn(C2CC2)c2cc(Cl)c(F)cc2c1=O,/,/,-2,/,/,/
O=C(Nc1ccc(NC(=O)c2ccco2)nc1)c1ccco1,7%,2%,-5,0%,-1%,?

# From PubChem BioAssay
